A selection: hits, their analogues and other compounds. The true share with any hit is near 8.9%.
ALOX12 inhib: 12-hLO (ALOX12) enzyme inhibition; P18054; purified 12-hLO, xylenol orange hydroperoxide absorbance; Potency, µM (highest dose often 57.1 µM), without a hit: at the top dose activity change, negative = inhibition, hits mostly inhibitors; 0.12% of 150,000 active; further: potency means the concentration at half of the fitted maximal effect; nearly all actives have a fitted effect of over 55% in size
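Xylenol orange chromogenic assay: hydroperoxide from 12hLO oxidises Fe(II), giving red-shifted Fe(III)-XO absorbance. Conditions: 150 nM enzyme, 40 uM arachidonic acid, 25 mM Hepes pH 7.0, 0.01% Triton X-100, 30 min, room temperature.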
IMPase Li cell: membrane-permeable IMPase blocker, potentiated with lithium; CHO-M1 cells, IP1 TR-FRET (IP-One), carbachol + lithium; Potency, µM (highest dose often 59.4 µM), without a hit: at the highest dose activity, negative = IMPase inhibition, most hits filed as inhibitors; 0.35% of 210,000 active; AID 1457;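 further: IP1 builds up when IMPase is blocked and the TR-FRET signal falls; potency means the concentration at half of the fitted maximal effect; plate controls were basal vehicle for no effect and high inhibitor control for full effect; nearly all actives have a fitted effect of over 50% in size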
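Readout is a homogeneous TR-FRET IP1 immunoassay (Ex 320, Em 665 and 620), where raised cytosolic IP1 lowers signal. Cells were CHO-M1 treated 30 min at 37C with test compounds plus a little lithium; AC50 values came from Hill-equation fitting.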
ALDH1A1 block: inhibitors of human aldehyde dehydrogenase 1A1; P00352; Purified ALDH1A1, NADH fluorescence, propionaldehyde substrate; Potency, µM (top dose mostly 75.3 µM), for inactives: at the highest dose activity, negative = inhibition, usual class: inhibitors; 7.3% of 220,000 active; active means well fitted inhibition curve with a large enough effect, not every such curve was filed as active; inconclusive means small, poorly fitted or top-dose-only effect, or another doubt; inactive means no such curve, though single readings can be large or run the other way;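 further: potency means the concentration at half of the fitted maximal effect; plate controls were no enzyme wells and a reference inhibitor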
NPSR antag: blocks cAMP signaling of the human neuropeptide S receptor | CHO-NPSR cells, cAMP TR-FRET, antagonist mode | 1% of 220,000 active | Q6W5P4 | Potency, µM (top dose mostly 38.3 µM), without a hit: top-dose activity change, negative = inhibition, hits mostly inhibitors; further: potency means the concentration at half of the fitted maximal effect; nearly all actives have a fitted effect of over 50% in size
Target sequence (Q6W5P4 whole entry, looked up): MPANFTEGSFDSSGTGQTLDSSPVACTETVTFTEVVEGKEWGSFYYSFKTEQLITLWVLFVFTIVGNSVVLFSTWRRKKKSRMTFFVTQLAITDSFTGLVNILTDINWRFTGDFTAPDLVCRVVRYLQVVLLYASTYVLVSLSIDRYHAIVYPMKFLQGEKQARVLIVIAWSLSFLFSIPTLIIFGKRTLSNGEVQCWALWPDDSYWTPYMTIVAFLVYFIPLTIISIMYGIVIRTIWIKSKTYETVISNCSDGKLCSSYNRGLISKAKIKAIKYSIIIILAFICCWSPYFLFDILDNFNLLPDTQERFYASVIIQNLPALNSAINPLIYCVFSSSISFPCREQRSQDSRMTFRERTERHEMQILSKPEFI
IMPase inh: IMPase inhibition in cells. P97697. CHO-M1 cells, IP1 accumulation, HTRF TR-FRET ratio. inhibition (IP1 accumulation), % at 46.1 µM. 120,000 tested, under 10 active. AID 901; active means well fitted curve in the direction sought with a large enough effect in the signal ratio, not every such curve was filed as active; inconclusive means small, poorly fitted or top-dose-only effect, or a change in a side signal; inactive means no such curve, though single readings can be large or run the other way; the % refers to the signal ratio;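 further: cells stimulated with carbachol in lithium chloride buffer; plate controls were DMSO basal wells for no effect and reference inhibitor wells for full effect; higher means more IMPase inhibition seen as more IP1 and lower FRET ratio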
Target sequence (P97697 whole entry, looked up): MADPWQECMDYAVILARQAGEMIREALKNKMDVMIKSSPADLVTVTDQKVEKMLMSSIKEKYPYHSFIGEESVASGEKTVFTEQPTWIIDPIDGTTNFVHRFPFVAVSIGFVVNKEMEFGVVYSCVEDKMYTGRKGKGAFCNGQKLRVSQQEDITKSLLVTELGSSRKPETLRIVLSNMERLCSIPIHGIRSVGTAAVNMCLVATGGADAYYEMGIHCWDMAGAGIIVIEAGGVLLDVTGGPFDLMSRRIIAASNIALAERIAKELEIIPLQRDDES
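The IP-One HTRF competitive assay in carbachol-stimulated CHO-M1 cells quantifies cellular IP1. Compounds spanned up to 46 uM final, and activity is expressed as AC50 from concentration-response fits of the ratio and donor data.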
HPGD inh: HPGD (human) dehydrogenase inhibition; Potency, µM, for the others: top-dose activity change, negative = inhibition, usual class: inhibitors; AID 894; 4.3% of 150,000 active; purified HPGD, NADH fluorescence kinetic, PGE2 substrate; P15428; active means well fitted inhibition curve with a large enough effect, not every such curve was filed as active; inconclusive means small, poorly fitted or top-dose-only effect, or another doubt; inactive means no such curve, though single readings can be large or run the other way; further: potency means the concentration at half of the fitted maximal effect
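NADH formation kinetics: reaction with 30 uM PGE2 and 1 mM NAD+ (final), 20 nM enzyme, Tris-HCl pH 8 with Tween 20, after 15 min compound preincubation at room temperature. Fluorescence change, last versus first of five reads.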
Numbers without * were called inactive; ? = inconclusive; . = no result shown; [ ] = another dose, or the depositor's remark. Unless noted, the call rests on the fitted dose curve; in most records, active means well fitted curve in the direction sought with a large enough effect; inconclusive means small, poorly fitted or top-dose-only effect, or another doubt; inactive means no such curve, though single readings can be large; an effect the other way counts as inactive or inconclusive. Unless noted, on the % scale 0 is the no-effect control and ±100 the full control effect.

SMILES	ALOX12 inhib	IMPase Li cell	ALDH1A1 block	NPSR antag	IMPase inh	HPGD inh
O=C(NC(=S)Nc1ccc(Oc2ccccc2)cc1)c1ccc(Cl)cc1	?	6%[38.3 µM]	14µM*	-22%[46.1 µM]	5	-14%
COc1ccc(C(=O)NC(=S)Nc2cc(C)ccn2)cc1[N+](=O)[O-]	-1%	4%	0.32µM*	8%	.	-9%
O=S(=O)(c1ccccc1)N(CC(F)(F)F)c1ccc(C(O)(C(F)(F)F)C(F)(F)F)cc1	-5%[0.00818 µM]	25%	17%	.	.	-5%
Cc1cccc2cc(C#N)c(SCC#N)nc12	.	14µM*	2%	?	.	.
COc1ccc(N=CC2=C(O)CC(C)(C)CC2=O)cc1	0%	0%[38.3 µM]	7.9µM*	-2%[46.1 µM]	14	-5%
CC1Cc2ccccc2N1C(=O)COC(=O)Cn1cnc2ccccc2c1=O (configuration not stated)	-5%	-19%[38.3 µM]	?	-4%[46.1 µM]	6	-8%
CC[C@@H](C)[C@@H](CO[C@@H](Cc1ccccc1)C(=O)N[C@@H](CCS(C)(=O)=O)C(=O)OC(C)C)NC[C@@H](N)CS	.	9%	16µM*	.	.	.
Cc1cc(C)n(CC(=O)N2c3ccccc3Sc3ccc(C(F)(F)F)cc32)n1	-1%	17%	7%	-57%	.	-19%
Fc1ccc(Cc2cn3cc(-c4ccc(Cl)cc4)nc3s2)cc1	.	.	.	.	0	.
COc1ccccc1NC(=S)NCc1ccco1	1%	25%[38.3 µM]	-11%	8%[46.1 µM]	-5	-29%
NCc1ccc(C(=O)O)cc1	-3%[11.4 µM]	-3%	-2%[13.5 µM]	.	.	-1%
CC1Cc2ccccc2N1C(=O)CO/N=C/c1ccccc1OC(F)F (configuration not stated)	2%	11%	?	-56%	6	-18%
COc1ccc(C(=O)Cc2ccc3c(c2)OCO3)c(O)c1	8%	?	-1%	5%	.	?
CCCOC(=O)/C(=C\C=C\c1ccco1)NC(=O)c1ccccc1	.	17%	20µM*	-57%	.	.
COc1cc(OC)cc(-c2nnc(Sc3ccc(C=O)cc3[N+](=O)[O-])o2)c1	-4%	-13%[38.3 µM]	2µM*	-11%[46.1 µM]	-10	14µM*
CCOc1ccc(C(=O)CCN2CCCCCC2)cc1	-6%	3%[38.3 µM]	0.063µM*	-8%[46.1 µM]	9	-14%
COCCNCC(=O)NCC12CC3CC(CC(C3)C1)C2	2%	-3%[38.3 µM]	28µM*	?	0	-6%
O=C(CC(=O)c1ccccc1O)c1cccc(F)c1	?	-4%[38.3 µM]	-12%	-23%[46.1 µM]	2	20µM*
CCOc1ccc(C(=O)NC(=S)Nc2ccccc2N2CCCCC2)cc1[N+](=O)[O-]	-4%	2%	?	-26%	.	-19%
CCn1c(C)nc2cc(C(=O)NNC(=O)Nc3ccc(Cl)c(Cl)c3)ccc21	.	11%	-2%	-5%	.	.
COC(=O)C1=C(C)NC(=S)NC1c1ccc(-c2cccc(Cl)c2)o1 (configuration not stated)	?	1%	2µM*	-34%	.	-28%
CCC(C)Nc1nc(Cl)nc(NCCOc2ccccc2)n1 (configuration not stated)	1%	11%	?	3%	.	-5%
CCN1CCN(C(C)C(=O)Nc2c(C)n(C)n(-c3ccccc3)c2=O)CC1 (configuration not stated)	-6%	-13%[38.3 µM]	22µM*	1%[46.1 µM]	9	-3%
CCOc1ccc(OCc2ccc(C(=O)N3CCCC3)o2)cc1	-3%	25%[38.3 µM]	28µM*	2%[46.1 µM]	-2[1.84 µM]	?
CNC(=O)CSc1nc2nc(C)cc(C)n2n1	6%	-11%[38.3 µM]	-16%	-4%[46.1 µM]	-1	-18%
SMILES	ALOX12 inhib	IMPase Li cell	ALDH1A1 block	NPSR antag	IMPase inh	HPGD inh
Cc1cccc(OCc2nc(C#N)c(N3CCCC3)o2)c1	.	.	0%	12%	.	.
COc1ccccc1OCCCOc1ccc([N+](=O)[O-])cc1Cl	4%	-19%[38.3 µM]	-3%	-28%[46.1 µM]	14	16µM*
CCOC(=O)N1CCN(c2nc(C)c3c(n2)CC(C)CC3=O)CC1 (configuration not stated)	-4%	-12%[38.3 µM]	-13%	-8%[46.1 µM]	?	-14%
Cc1ccc(C(c2nnnn2Cc2ccccc2)N2CCN(Cc3ccccc3)CC2)cc1 (configuration not stated)	-5%	15%	22µM*	?	9	0%
CCc1c(C)nc(SCC(=O)Nc2cccc(Br)c2)[nH]c1=O	-3%	4%[38.3 µM]	-4%	-10%[46.1 µM]	11	3.5µM*
COc1ccc(C(C)=O)cc1COC(=O)c1ccc(S(=O)(=O)N(C)C)cc1	.	8%	7.1µM*	-13%	.	.
C/C(N)=C(/C#N)C(=O)CSc1nc2scc(-c3ccc(F)cc3)c2c(=O)n1C	.	7%	16µM*	-22%	.	.
CCOC(=O)C1=C(C)NC(=O)NC1c1ccc(OC(=O)c2ccco2)c(OC)c1 (configuration not stated)	-5%	-3%[38.3 µM]	1%	-10%[46.1 µM]	0	-7%
N#Cc1cc(C(=O)c2ccccc2O)cn(-c2nccs2)c1=O	-8%	0%	?	-16%	.	32µM*
COC(=O)c1cc2sccc2n1CC(=O)N1CCCc2ccccc21	1%	25%[38.3 µM]	-7%	-13%[46.1 µM]	?	-9%
O=C(O)CCCCCNc1ccc2nsnc2c1[N+](=O)[O-]	-4%	-5%	-5%	-2%	7	28µM*
CCOC(=O)C(Sc1nn(C)c(=S)s1)C(C)=O (configuration not stated)	-17%	6%[38.3 µM]	?	-18%[46.1 µM]	8	-23%
Cc1ccc(N(CC(=O)NCc2ccco2)S(=O)(=O)c2ccccc2)cc1	-4%	-1%[38.3 µM]	?	-15%[46.1 µM]	7	-9%
Cc1cc(C)c(NC(=O)CSc2nc3ccc(N4C(=O)c5ccccc5C4=O)cc3s2)c(C)c1	.	-10%	-7%	10%	.	.
COc1ccc(CCNC(=O)C2CCC(=O)N2CCc2ccccc2)cc1OC (configuration not stated)	.	-4%	-1%	-10%	.	.
Cc1onc(-c2c(Cl)cccc2Cl)c1C(=O)NC(=S)Nc1sc2c(c1C(N)=O)CCC(C)C2 (configuration not stated)	1%	-8%	19µM*	-7%	3	-5%
N#C/C(=C\c1c[nH]c2ccccc12)c1nnc2n1CCCCC2	-3%	-4%	-14%	?	-3	13µM*
Cc1ccc(S(=O)(=O)CCC(=O)O)cc1C	-4%	15%	8.9µM*	4%[46.1 µM]	4	-2%
O=C(NCC1COc2ccccc2O1)C1CCC(CNc2c(N3CCCCC3)c(=O)c2=O)CC1 (configuration not stated)	-2%	-9%[38.3 µM]	1%	-7%[46.1 µM]	1	14µM*
COc1ccc(NC2=C(Cl)C(=O)N(CCc3ccccc3)C2=O)cc1	-7%	12%	-10%	-13%	0	-15%

Screens (PubChem)
